# Sampled rows, rich in hits. Any-hit rate of the full collection: about 1.3%.
# HIF activator – HIF pathway transcriptional activation; U2OS HRE-luciferase reporter, luminescence; normalized: DMSO 0%, desferrioxamine 100%; activation, % at 7.5 µM (by protocol); 300,000 compounds, 0.32% hits; AID 1910;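 active = mean activation of at least 10% of the iron chelator positive control signal, with at least half of replicates also reaching 10%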
# GC-A act – GC-A (human) enzyme activation | HEK293 GC-A cells, cGMP TR-FRET, EC30 ANP; 0% at EC30 ANP, 100% saturating ANP | AID 1671463 | 370,000 compounds, 0.14% hits | activation, % at 10 µM | P16066; in the data active = activation above about 40%
# Target sequence (P16066 whole entry, looked up): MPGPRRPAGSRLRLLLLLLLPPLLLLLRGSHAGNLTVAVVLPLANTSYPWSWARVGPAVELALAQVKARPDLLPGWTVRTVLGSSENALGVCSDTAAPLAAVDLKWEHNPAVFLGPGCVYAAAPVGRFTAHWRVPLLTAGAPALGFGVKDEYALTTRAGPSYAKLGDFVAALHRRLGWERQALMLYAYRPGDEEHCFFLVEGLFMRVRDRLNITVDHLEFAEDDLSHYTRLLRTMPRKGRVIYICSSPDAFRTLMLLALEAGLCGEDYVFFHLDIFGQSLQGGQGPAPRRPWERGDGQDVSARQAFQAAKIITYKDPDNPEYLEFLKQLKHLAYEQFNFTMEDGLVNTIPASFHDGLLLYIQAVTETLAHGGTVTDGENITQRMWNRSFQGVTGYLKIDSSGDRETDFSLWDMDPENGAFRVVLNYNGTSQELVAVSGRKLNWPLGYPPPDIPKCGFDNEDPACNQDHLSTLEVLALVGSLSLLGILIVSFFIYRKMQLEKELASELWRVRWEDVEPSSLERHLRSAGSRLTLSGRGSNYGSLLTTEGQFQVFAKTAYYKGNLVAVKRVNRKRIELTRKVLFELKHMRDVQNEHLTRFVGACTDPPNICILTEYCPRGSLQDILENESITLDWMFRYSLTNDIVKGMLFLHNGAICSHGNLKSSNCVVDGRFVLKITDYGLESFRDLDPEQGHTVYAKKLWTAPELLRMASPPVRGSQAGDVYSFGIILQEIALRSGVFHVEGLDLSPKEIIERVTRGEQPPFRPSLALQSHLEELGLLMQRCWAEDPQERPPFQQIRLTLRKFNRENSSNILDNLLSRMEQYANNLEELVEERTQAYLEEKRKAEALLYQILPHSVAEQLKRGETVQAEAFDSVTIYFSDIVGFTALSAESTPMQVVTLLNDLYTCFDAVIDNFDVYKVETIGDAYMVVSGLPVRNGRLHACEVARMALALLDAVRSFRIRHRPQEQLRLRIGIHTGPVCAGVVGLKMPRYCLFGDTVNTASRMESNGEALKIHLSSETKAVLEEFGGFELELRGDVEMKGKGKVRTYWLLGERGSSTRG
# NPR2 activator – GC-B (human) receptor activation; P20594; HEK293-GC-B cells, CNP EC30, cGMP TR-FRET; 0% at EC30 CNP, 100% saturating CNP; activation, % at 10 µM; 370,000 compounds, 0.11% hits; AID 1920062;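 active = activation at 10 µM reaching about 35% in either raw or pattern-adjusted values, limit read from the data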
# KLK7 zymogen act – proKLK7 (human) activation, primary screen; P49862; purified proKLK7, EDANS-DABCYL substrate fluorescence; 100% is mature enzyme control, 0% vehicle; activation, % at 7 µM; 370,000 compounds, 0.9% hits; AID 652039;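 active = activation above the mean of all tested compounds plus 3 SD, computed per campaign excluding outliers beyond control limits, cut at about 13% in these data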
# KLK7 act conf – confirmation of human kallikrein-7 zymogen activators; 3,200 compounds, 68% hits; shares compounds with KLK7 zymogen act; AID 686949; activation, % at 7 µM; purified proKLK7, EDANS-DABCYL substrate fluorescence; scaled: vehicle 0, mature enzyme 100;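 active = activation, as change over the incubation, above the mean of all tested compounds plus 3 SD, cut at about 13% in these data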
# EDANS-DABCYL int – fluorescence interference counter-screen for KLK7 activators. AID 686952. 3,200 compounds, 80% hits. shares compounds with KLK7 zymogen act. activation, % at 7 µM. EDANS-DABCYL substrate fluorescence interference, no enzyme, 4 h; solvent 0%, active enzyme control 100%;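 active = activation above the all-compound mean plus 3 SD, ignoring values outside control-based bounds, cut at about 4.8% in these data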;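 note: value is the 4 h activation minus the activation read at time zero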
# EDANS interf – counter-screen for kallikrein-7 activators: EDANS-DABCYL interference, dose response; EC50, µM; 250 compounds, 20% hits; AID 720493; shares compounds with KLK7 zymogen act; EDANS-DABCYL peptide fluorescence interference, no enzyme;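 active = compounds that raise the fluorescence signal in this interference counterscreen, with EC50 at or below 10 µM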;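 note: intact quenched peptide substrate alone read at 355 nm excitation and 520 nm emission; signal is fluorescence gain from T0 to T4 after four hours at room temperature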
# * marks the source's active call; other numbers are inactive results; nt = no result shown.
SMILES,HIF activator,GC-A act,NPR2 activator,KLK7 zymogen act,KLK7 act conf,EDANS-DABCYL int,others
N=c1c(C(=O)NC2CCCC2)cc2c(=O)n3ccccc3nc2n1CC1CCCO1 (stereo not given),0,4,3,105*,33*,25*,EDANS interf=>69
CC(=O)Nc1ccc(S(=O)(=O)Nc2cccc(-c3cn4cccnc4n3)c2)cc1,0,0,2,43*,7,7.8*,
COc1ccccc1/C=N/NC(=O)c1c(-c2ccccc2)noc1C,0,-5,-1,2,nt,nt,
Cn1c(=O)c2cc(NC(=O)Nc3cccnc3)ccc2n1Cc1ccc(Cl)cc1,nt,4,4,6,nt,nt,
CCOC(=O)CC(=O)CSc1nc2c(c(C)c1C#N)CCC2,0,-3,-3,45*,75*,70*,
CC(=O)N1CC=C2C(C#N)=C(N)C(C#N)(C#N)C(CCc3ccccc3)C2C1 (stereo not given),0,-9,-8,12,nt,nt,
c1ccc(Oc2ccc(-c3ccnc4nc(N5CCOCC5)nn34)cc2)cc1,0,4,13,-89,nt,nt,
CN(C)c1ccc(-c2nc3cnccn3c2Nc2ccc3c(c2)OCCO3)cc1,2,9,1,1,nt,nt,
COc1ccc(CN2CCc3cc(OC)c(OC)cc3C2)cc1O,0,-1,6,0,nt,nt,
C=CCN(CC=C)c1nc2ccccc2nc1C(C#N)C(=O)OCCOC (stereo not given),-1,13,18,43*,20*,18*,
CCCCCCNC(=O)c1cc(-c2ccco2)nc2ccccc12,-11,-2,2,20*,-24,-34,
CCOC(=O)Cn1nc(-c2ccc(Cl)cc2)ccc1=O,0,1,-3,-1,nt,nt,
CCOCC(=O)Nc1ccc(-c2cn3cccnc3n2)cc1,-1,0,1,39*,67*,79*,
COC(=O)c1cc(-c2ccc(C(C)=O)cc2)c(=O)n2c1CCC2,nt,-1,-4,39*,72*,71*,
CCCCCCCCN1C(=O)[C@@H](CC(=O)N2CCOCC2)C[C@@]2(C(=O)OC)C1=C[C@H](COCc1ccccc1)O[C@@H]2C,nt,2,7,0,nt,nt,
CCCN1CCS(=O)(=O)N(Cc2cn(CC(=O)OCC)nn2)C(C(=O)OC)C1 (stereo not given),nt,0,6,0,nt,nt,
CCCc1cc(=O)oc2c(C)c(OCC(=O)N3CCC(C(N)=O)CC3)ccc12,0,1,1,0,nt,nt,
O[C@H](COc1ccc(Cl)cc1)CN1CCC(C(O)(c2ccccc2)c2ccccc2)CC1,nt,-12,-4,1,nt,nt,
C=CCN1C(=O)[C@H](CC(=O)NCc2ccc(C)o2)[C@@]2(C(=O)OCC)CCCC=C12,nt,4,7,0,nt,nt,
COc1ccc(-c2cc(C(=O)NCCCN3CCCC3=O)c3ccccc3n2)cc1,1,1,6,35*,29*,31*,
C[C@@H]1C(c2ccccc2)=NN(c2ccc(Br)cc2)[C@H]1C(=O)N1CCOC1=O,nt,-3,-4,57*,-159,-147,
CN(C)C=Nc1ccc2nc3c(cc2c1)[nH]c1ccccc13,5,8,-5,49*,50*,41*,EDANS interf=>69
CCC(c1c[nH]c2ccccc12)c1cn(C)c2ccccc12 (stereo not given),nt,-5,0,0,nt,nt,
CC(C)(C)[C@H](NC(=O)c1cc(Cl)cc(Cl)c1)C(=O)N1CCC[C@H]1C(=O)N[C@H](C#N)CC(=O)O,nt,-2,-5,nt,nt,nt,
CN1C(=O)c2ccccc2N(C)C1c1ccc2c(c1)OCO2 (stereo not given),0,0,-2,19*,22*,18*,EDANS interf=>69
SMILES,HIF activator,GC-A act,NPR2 activator,KLK7 zymogen act,KLK7 act conf,EDANS-DABCYL int,others
CCCCc1cc(=O)oc2c3c(cc(OCC(=O)NCCCO)c12)OC(C)(C)CC3,1,-7,-1,24*,-33,-34,
c1cc(Nc2ncnc3sc4c(c23)CCC4)ccn1,1,25,3,32*,56*,64*,
COc1cccc(C(=O)Oc2ccc3ccc(=O)oc3c2)c1,1,3,-2,93*,616*,656*,
CC(C)(C)OC(=O)NCCC(=O)Oc1ccc2ccc(=O)oc2c1,0,nt,nt,nt,nt,nt,
O=c1[nH]c2cc3c(cc2cc1CN(Cc1nnnn1C1CCCC1)C1CCCC1)OCCO3,3,5,-6,29*,-1,-2,
CCOC(=O)N1CCC2(CC1)CC(=O)c1c(ccc3oc(C(=O)O)c(C)c13)O2,0,1,7,18*,46*,34*,EDANS interf=>70
COc1ccc(C2CC(c3ccncc3)=NN2c2ccc(S(N)(=O)=O)cc2)cc1 (stereo not given),nt,24,5,91*,-94,8.8*,
Cc1ccc(C(=O)Nc2ccc(NC(=O)c3ccc(C)o3)cc2)o1,0,-6,2,29*,31*,18*,
CCc1cc2c(CN3CCN(C)CC3)cc(=O)oc2cc1O,0,-7,1,78*,68*,75*,
CCN1CCN(Cc2c(O)ccc3c(=O)c(-c4ccccc4OC)coc23)CC1,0,1,-1,50*,73*,78*,
CCC1(O)C(=O)OCc2c1cc1n(c2=O)Cc2cc3cc(O)ccc3nc2-1 (stereo not given),nt,56*,0,64*,74*,77*,
COc1ccc(C2C3=C(COC3=O)Oc3cc4c(cc32)OCO4)cc1OC (stereo not given),nt,-3,-2,0,nt,nt,
COC(=O)c1cc(COc2ccc3ccc(=O)oc3c2)c(C)o1,1,-4,-16,-1,nt,nt,
Cc1ccc(/C=C2\Oc3c(ccc(O)c3CN3CCN(CCO)CC3)C2=O)cc1,0,3,-3,96*,79*,73*,
O=C(NCCCN1CCOCC1)c1ccc2c(c1)N(Cc1ccc(F)cc1)CCS2,nt,-1,7,-12,nt,nt,
Cc1cc(=O)oc2cc(N3C(=O)CC(Cc4ccccc4)C3=O)ccc12 (stereo not given),0,0,3,19*,25*,23*,
COC(=O)c1ccc2c(c1)C(C)(C)C(/C=C/c1ccc(OC)c(OC)c1OC)=[N+]2C,0,-3,-1,-4,nt,nt,
Cn1c(SCC2CCCCC2)nnc1-c1ccco1,nt,3,-1,0,nt,nt,
CCCC(=O)OC12CCCN(C1)/C(=C/c1ccc(OC)cc1)C2 (stereo not given),nt,2,-6,0,nt,nt,
COc1ccccc1Oc1coc2c(CN3CCN(C)CC3)c(O)ccc2c1=O,0,2,4,74*,74*,78*,
CCOC(=O)c1cc2ccc(OC(=O)c3ccco3)cc2oc1=O,2,2,-3,101*,668*,659*,
Cc1[nH]nc2c1C(c1ccco1)C(C#N)=C(N)O2 (stereo not given),0,3,6,-1,nt,nt,
NC(=O)c1c(NC(=O)c2ccccc2)sc2c1CCC2,1,-3,-8,90*,2,2,
COc1ccccc1NC(=O)COC(=O)c1c[nH]c(=O)[nH]c1=O,0,-6,4,0,nt,nt,

# Bioassay records: PubChem BioAssay, several laboratories
